Here are results for 6 molecules from PubChem BioAssay (NCATS).

Experiment [1] addresses Lysosomal acid glucosylceramidase (Homo sapiens) (UniProt P04062). The experiment can be described thus: Glucocerebrosidase-p2 (AID 348; in the data active means potency below about 10 µM; further: potency means the concentration at half of the fitted maximal effect). To be noted: purified GBA, blue fluorogenic substrate, 40 min. Summed up:
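Compounds titrated from 0.6 nM upwards against 0.2 nM enzyme in pH 5.9 citric acid/KH2PO4, taurocholate, tween-20; blue fluorogenic substrate 80 uM, 40 min room temperature, stopped and read Ex 365/Em 440 for AC50.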

Experiment [2] can be described thus: AP1 Signaling Pathway (AID 357; active means well fitted curve in either direction with a large enough effect, not every such curve was filed as active;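 further: ME-180 reporter cells stimulated with EGF at its EC50 level; on the % scale 0 is the no-effect control and ±100 the full control effect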). The settings on record: ME-180 AP-1-bla reporter, EGF-induced, beta-lactamase ratio, 5 h; at 7.69 µM (top of the series) unless noted. An outline of the steps: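 Beta-lactamase reporter under AP-1 response element, ME-180 background. Stimulus: EC50 EGF. Compound exposure 5 h, 37 °C. Detection: CCF4, 2.5 h RT, 460/530 nm. Values: AC50 from titration.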

The target in experiment [3] is Cytochrome P450 1A2 (Homo sapiens) (UniProt P05177). The experiment in a line: p450-cyp1a2 (AID 410; calls by dose curve; further: potency means the concentration at half of the fitted maximal effect). The settings on record: recombinant CYP1A2, luciferin-ME demethylation, luminescence; series mostly up to 57 µM. Summed up:
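Inhibition was calculated relative to 57 uM furafylline (full inhibition). The reaction used human CYP1A2 at 20nM with Luciferin-ME at its Km, 100uM, driven by an NADPH-regenerating system for 60 min at room temperature.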

Experiment [4] in a line: NFAT Signaling Pathway (AID 444; active means well fitted curve in either direction with a large enough effect, not every such curve was filed as active;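 further: carbachol stimulus at about its EC50 of 1 µM final; on the % scale 0 is the no-effect control and ±100 the full control effect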). The settings on record: Jurkat NFAT-bla M1, carbachol, beta-lactamase ratio, 5 h; at 7.69 µM (top of the series) unless noted. An outline of the steps: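 Read-out: CCF4 FRET ratio (460 nm/530 nm) after 1 h RT dye loading, used for %activity and AC50 from titration series. Cells: Jurkat NFAT-β-lactamase/M1 line, treated with compound plus 1 uM carbachol for 5 h, 37 °C.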

Experiment [5] is described as follows: Stat Signaling Pathway (AID 446; active means well fitted curve in either direction with a large enough effect, not every such curve was filed as active;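 further: ME-180 cervical cancer cells given 40 pM IL-6 alongside compound; SIE-controlled beta-lactamase reporter measured as 460/530 nm FRET emission ratio; on the % scale 0 is the no-effect control and ±100 the full control effect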). The settings on record: ME-180 SIE beta-lactamase reporter, IL-6 stimulated, 5 h; at 7.69 µM (top of the series) unless noted. Summed up:
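Screening format detects activators and inhibitors alike: ME-180 SIE-bla cells stimulated at 40 pM IL-6 for 5 hrs with compound, then dual-emission beta-lactamase read at 405 nm excitation.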

Experiment [6] deals with Glucocorticoid receptor (Homo sapiens) (UniProt P04150). The experiment can be described thus: GR-GFP Redistribution (AID 450;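 active means compounds whose dose series gives a full or clear partial fitted curve of increased nuclear translocation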; further: potency means the concentration at half of the fitted maximal effect). The settings on record: U2OS GR-GFP nuclear translocation, laser cytometry, 2 h.
Chain of Glucocorticoid receptor (Homo sapiens) (P04150 whole entry, looked up, the tested form may be a part): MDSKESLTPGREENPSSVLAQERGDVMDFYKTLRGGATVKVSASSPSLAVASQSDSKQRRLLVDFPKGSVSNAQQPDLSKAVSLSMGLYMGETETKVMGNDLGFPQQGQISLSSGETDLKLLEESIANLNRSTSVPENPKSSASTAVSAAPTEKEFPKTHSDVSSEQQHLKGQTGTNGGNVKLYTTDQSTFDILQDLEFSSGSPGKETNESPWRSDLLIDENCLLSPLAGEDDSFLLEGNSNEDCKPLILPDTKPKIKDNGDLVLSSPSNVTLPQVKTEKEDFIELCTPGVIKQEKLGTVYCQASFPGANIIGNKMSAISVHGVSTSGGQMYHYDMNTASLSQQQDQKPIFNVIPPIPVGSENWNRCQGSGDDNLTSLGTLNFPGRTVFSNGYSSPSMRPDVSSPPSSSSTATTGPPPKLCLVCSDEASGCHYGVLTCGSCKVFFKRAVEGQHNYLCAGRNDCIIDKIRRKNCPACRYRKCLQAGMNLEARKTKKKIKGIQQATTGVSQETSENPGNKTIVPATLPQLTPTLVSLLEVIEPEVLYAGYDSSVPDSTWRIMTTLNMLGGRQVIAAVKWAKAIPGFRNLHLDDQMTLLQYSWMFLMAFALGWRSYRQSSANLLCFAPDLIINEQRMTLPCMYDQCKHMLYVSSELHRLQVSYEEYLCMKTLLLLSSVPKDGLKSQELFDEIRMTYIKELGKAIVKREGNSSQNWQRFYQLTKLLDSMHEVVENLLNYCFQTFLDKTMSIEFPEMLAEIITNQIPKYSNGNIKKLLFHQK
For experiment [7] the target is unchanged. The experiment in a line: GR-EFC Redistribution (AID 451; calls by dose curve; further: potency means the concentration at half of the fitted maximal effect). The settings on record: CHO-K1 GR-EFC translocation, beta-gal luminescence, 2 h. An outline of the steps: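 Translocation of GR-ED fusion to nuclear EA restores b-gal, read by luminescence after 1 h room-temperature detection. Engineered CHO-K1 biosensor cells, 1,000/well, exposed 2 h at 37 C to titrations up to 46 uM final.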

Experiment [8] addresses Mitogen-activated protein kinase 10 (Mus musculus) (UniProt Q61831). The experiment in a line: JNK3 AlphaScreen Assay (AID 530; active means well fitted curve in either direction with a large enough effect, not every such curve was filed as active;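 further: kinase came from lysate of stimulated human HepG2 cells; signal reports phosphorylation of biotinylated GST-cJun 1-79 at Ser73 with 10 µM ATP; on the % scale 0 is the no-effect control and ±100 the full control effect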). To be noted: JNK3 lysate, c-Jun phosphorylation; series mostly up to 57.1 µM. Summed up: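 Room-temperature AlphaScreen kinase assay; pre-activated HepG2 lysate as JNK3 source, biotin-GST-cJun(1-79) substrate, 10 uM ATP, compound 15 min preincubation.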

Experiment [9] concerns the target 3',5'-cyclic-AMP phosphodiesterase 4B (Homo sapiens) (UniProt Q07343). The experiment can be described thus: qHTS Assay for Inhibitors of PDE-IV (AID 607; active means well fitted activation curve with a large enough effect in the main read-out, with a control signal flat, not every such curve was filed as active; further: % of control where 0% means no effect). The settings on record: HEK293 ACTOne CNG channel cells, membrane potential fluorescence; series mostly up to 22.9 µM. Summed up:
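The readout is membrane depolarisation from a cAMP-sensing CNG channel, detected with a potential dye at ex 535/em 590. Cells were HEK293-derived (endogenous PDE-IV) at 1000 cells/well, titrated up to 22.9 uM final.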
For orientation: In qHTS, concentration-response curves come from the screen itself.

Experiment [10] deals with Cytochrome P450 3A4 (Homo sapiens) (UniProt P08684). The experiment can be described thus: qHTS Assay for Activators of Cytochrome P450 3A4 (AID 885). Further: nearly all actives have a fitted effect of over 65% in size. To be noted: recombinant CYP3A4, Luciferin-PPXE luminescence, 60 min; series mostly up to 57.1 µM. Summed up: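 Steps: enzyme/substrate mix dispensed; compound added, 10 min RT; NADPH regeneration solution added, 60 min RT; luciferin detection buffer stops reaction; 20 min later luminescence measured.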
Chain of Cytochrome P450 3A4 (Homo sapiens) (P08684 whole entry, looked up): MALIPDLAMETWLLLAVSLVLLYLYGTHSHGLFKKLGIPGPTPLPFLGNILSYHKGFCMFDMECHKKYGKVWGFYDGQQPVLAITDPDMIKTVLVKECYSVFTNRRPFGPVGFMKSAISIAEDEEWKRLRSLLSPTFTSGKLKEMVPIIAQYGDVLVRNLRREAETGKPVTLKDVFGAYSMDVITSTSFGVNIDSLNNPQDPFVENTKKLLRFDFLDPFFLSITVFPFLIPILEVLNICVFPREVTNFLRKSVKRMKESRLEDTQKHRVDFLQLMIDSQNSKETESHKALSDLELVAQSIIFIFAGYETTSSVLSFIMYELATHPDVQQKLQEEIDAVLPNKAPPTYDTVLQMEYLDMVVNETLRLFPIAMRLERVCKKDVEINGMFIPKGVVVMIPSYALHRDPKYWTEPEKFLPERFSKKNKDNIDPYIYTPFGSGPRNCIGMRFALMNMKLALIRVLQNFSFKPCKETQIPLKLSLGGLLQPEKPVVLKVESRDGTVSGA

Experiment [11] concerns the target Dual specificity protein kinase CLK4 (Homo sapiens) (UniProt Q9HAZ1). The experiment in a line: qHTS Assay for Inhibitors of CDC-like Kinase 4 (Kinase-Glo Assay) (AID 1770). Further: nearly all actives have a fitted effect of over 65% in size. Further: potency means the concentration at half of the fitted maximal effect. To be noted: recombinant Clk4, Kinase-Glo ATP depletion luminescence; series mostly up to 66.7 µM. Summed up: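 Inhibition was judged from remaining ATP, measured by Ultra-Glo luciferase bioluminescence after Clk4 (25 nM) had acted on RS peptide at 1 uM ATP for 4.5 hours, room temperature.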

The target is the same in experiment [12]. The experiment can be described thus: qHTS Assay for Inhibitors of CDC-like Kinase 4 (ADP-Glo Assay) (AID 1771). Further: nearly all actives have a fitted effect of over 70% in size. Further: potency means the concentration at half of the fitted maximal effect. The settings on record: recombinant CLK4, ADP-Glo luminescence; series mostly up to 80 µM. Summed up:
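Kinase reaction: Clk4 at 25 nM, RS repeat peptide substrate at 100 uM, ATP at 1 uM, 1 hr, room temperature. Product ADP detected as luciferase signal via ADP-Glo.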

Experiment [13] can be described thus: Primary qHTS for small molecule stabilizers of the endoplasmic reticulum resident proteome: Secreted ER Calcium Modulated Protein (SERCaMP) assay (AID 1508630). Further: on the % scale 0 is the no-effect control and ±100 the full control effect. The settings on record: SH-SY5Y GLuc-SERCaMP (Gaussia luciferase released on ER calcium loss) secretion, thapsigargin, luminescence; series mostly up to 38.4 µM. Summed up: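 GLuc-SERCaMP-expressing SH-SY5Y cells, pretreated 16 h with compound, are challenged with thapsigargin to empty ER calcium stores; after 4 h, coelenterazine is added directly to the medium and luminescence is imaged.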

The target in experiment [14] is Ubiquitin carboxyl-terminal hydrolase 1 (Homo sapiens) (UniProt O94782). The experiment in a line: Inhibitors of USP1/UAF1: Pilot qHTS (AID 504865).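 Further: rhodamine fluorescence freed from ubiquitin-rhodamine substrate followed over time; top concentration of the series differs between compounds; on the % scale 0 is the no-effect control and ±100 the full control effect; nearly all actives have a fitted effect of over 35% in size.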 To be noted: purified USP1/UAF1, Ub-rhodamine cleavage fluorescence; series mostly up to 54.9 µM. Summed up: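 Kinetic fluorescence assay: 1nM USP1/UAF1, 15 min compound preincubation, then 150nM Ub-Rho; 480/540 nm.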
Chain of Ubiquitin carboxyl-terminal hydrolase 1 (Homo sapiens) (O94782 whole entry, looked up): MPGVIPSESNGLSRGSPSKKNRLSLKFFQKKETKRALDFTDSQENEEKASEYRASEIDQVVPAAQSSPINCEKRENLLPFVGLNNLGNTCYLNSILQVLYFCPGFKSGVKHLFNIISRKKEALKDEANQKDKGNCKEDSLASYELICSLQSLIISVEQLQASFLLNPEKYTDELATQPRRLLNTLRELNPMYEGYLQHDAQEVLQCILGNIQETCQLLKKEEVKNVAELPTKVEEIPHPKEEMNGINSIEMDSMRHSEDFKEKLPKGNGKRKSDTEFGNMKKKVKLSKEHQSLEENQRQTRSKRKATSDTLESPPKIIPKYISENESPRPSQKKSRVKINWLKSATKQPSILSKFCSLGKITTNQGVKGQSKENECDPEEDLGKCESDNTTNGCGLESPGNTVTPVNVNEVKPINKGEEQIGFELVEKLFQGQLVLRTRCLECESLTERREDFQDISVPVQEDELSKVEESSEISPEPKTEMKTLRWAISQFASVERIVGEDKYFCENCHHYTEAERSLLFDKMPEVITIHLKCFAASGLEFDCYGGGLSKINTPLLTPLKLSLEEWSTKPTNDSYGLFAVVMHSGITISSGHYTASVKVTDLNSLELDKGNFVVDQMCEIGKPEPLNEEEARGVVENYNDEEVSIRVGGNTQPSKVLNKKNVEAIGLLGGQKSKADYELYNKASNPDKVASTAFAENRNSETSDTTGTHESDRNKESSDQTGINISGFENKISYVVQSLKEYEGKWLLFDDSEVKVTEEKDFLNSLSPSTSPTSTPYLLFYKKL

The target of experiment [15] is Cytochrome P450 3A4 (Homo sapiens) (UniProt P08684). The experiment can be described thus: qHTS Assay for Inhibitors and Substrates of Cytochrome P450 3A4 (AID 884). Further: potency means the concentration at half of the fitted maximal effect; nearly all actives have a fitted effect of over 50% in size. The settings on record: recombinant CYP3A4, Luciferin-PPXE luminescence; series mostly up to 57.1 µM. Summed up: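 20 nM human CYP3A4 with 25 uM Luciferin-PPXE (at KM) in 200 mM KPO4, preincubated 10 min with compound; NADPH regeneration started a 60 min RT reaction. Luciferin detected by luminescence, normalized to 57 uM ketoconazole as full inhibition.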

Experiment [16] has as its target Cytochrome P450 2D6 (Homo sapiens) (UniProt P10635). The experiment can be described thus: qHTS Assay for Inhibitors and Substrates of Cytochrome P450 2D6 (AID 891). Further: potency means the concentration at half of the fitted maximal effect; nearly all actives have a fitted effect of over 60% in size. The settings on record: recombinant CYP2D6, luciferin-ME EGE luminescence; series mostly up to 57.1 µM. Summed up:
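Human CYP2D6 (5 nM) with 30 uM Luciferin-ME EGE (at Km) in 100 mM KPO4, compound preincubated 10 min, then NADPH regeneration system for 60 min at room temperature. Luciferin read by luminescence; normalized to 1.43 uM quinidine.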

Experiment [17] addresses Cytochrome P450 2C19 (Homo sapiens) (UniProt P33261). The experiment in a line: qHTS Assay for Inhibitors and Substrates of Cytochrome P450 2C19 (AID 899). Further: potency means the concentration at half of the fitted maximal effect; nearly all actives have a fitted effect of over 60% in size. The settings on record: recombinant CYP2C19, luciferin-H EGE luminescence; series mostly up to 57.1 µM. An outline of the steps: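 Reactions contain 5nM enzyme, 10uM Luciferin-H EGE (KM) and 50mM KPO4; compound preincubates 10 min at 37C, NADPH regeneration starts turnover for 60 min. Luminescence after detection reagent gives activity.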

Unmarked numbers belong to inactive results. Inconclusive results are not listed. Activity calls are given as the source filed them. Unless noted, the call rests on the fitted dose curve; in most records, active means well fitted curve in the direction sought with a large enough effect; inconclusive means small, poorly fitted or top-dose-only effect, or another doubt; inactive means no such curve, though single readings can be large; an effect the other way counts as inactive or inconclusive.

Chain of Lysosomal acid glucosylceramidase (Homo sapiens) (P04062 whole entry, looked up): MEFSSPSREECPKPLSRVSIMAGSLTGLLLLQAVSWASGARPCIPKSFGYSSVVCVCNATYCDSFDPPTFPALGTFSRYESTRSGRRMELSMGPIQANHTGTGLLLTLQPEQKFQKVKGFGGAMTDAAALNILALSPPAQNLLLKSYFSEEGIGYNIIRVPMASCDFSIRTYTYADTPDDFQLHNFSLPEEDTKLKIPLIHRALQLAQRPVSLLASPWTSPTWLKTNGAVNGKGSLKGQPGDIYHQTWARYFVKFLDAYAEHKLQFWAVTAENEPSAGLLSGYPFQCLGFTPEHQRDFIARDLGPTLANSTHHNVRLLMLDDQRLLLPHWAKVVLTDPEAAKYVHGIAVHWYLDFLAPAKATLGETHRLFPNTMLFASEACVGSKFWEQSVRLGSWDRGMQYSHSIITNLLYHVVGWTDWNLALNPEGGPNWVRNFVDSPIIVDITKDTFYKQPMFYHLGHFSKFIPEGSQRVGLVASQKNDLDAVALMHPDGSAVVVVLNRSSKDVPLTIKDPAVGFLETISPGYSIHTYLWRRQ
Chain of Cytochrome P450 1A2 (Homo sapiens) (P05177 whole entry, looked up): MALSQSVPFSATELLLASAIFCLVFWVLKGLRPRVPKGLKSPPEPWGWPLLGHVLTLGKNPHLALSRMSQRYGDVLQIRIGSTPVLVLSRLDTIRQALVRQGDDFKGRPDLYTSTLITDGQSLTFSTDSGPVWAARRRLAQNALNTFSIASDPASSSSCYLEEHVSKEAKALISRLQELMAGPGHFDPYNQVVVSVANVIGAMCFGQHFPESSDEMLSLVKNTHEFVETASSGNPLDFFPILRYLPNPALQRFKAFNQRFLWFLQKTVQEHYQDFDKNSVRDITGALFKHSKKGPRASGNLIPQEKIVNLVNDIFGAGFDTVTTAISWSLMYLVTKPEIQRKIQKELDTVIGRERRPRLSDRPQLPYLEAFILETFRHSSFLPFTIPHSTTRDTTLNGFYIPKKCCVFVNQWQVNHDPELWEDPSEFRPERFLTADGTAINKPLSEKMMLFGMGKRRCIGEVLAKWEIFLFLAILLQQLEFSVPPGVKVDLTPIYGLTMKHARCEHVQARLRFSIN
Chain of Dual specificity protein kinase CLK4 (Homo sapiens) (Q9HAZ1 whole entry, looked up): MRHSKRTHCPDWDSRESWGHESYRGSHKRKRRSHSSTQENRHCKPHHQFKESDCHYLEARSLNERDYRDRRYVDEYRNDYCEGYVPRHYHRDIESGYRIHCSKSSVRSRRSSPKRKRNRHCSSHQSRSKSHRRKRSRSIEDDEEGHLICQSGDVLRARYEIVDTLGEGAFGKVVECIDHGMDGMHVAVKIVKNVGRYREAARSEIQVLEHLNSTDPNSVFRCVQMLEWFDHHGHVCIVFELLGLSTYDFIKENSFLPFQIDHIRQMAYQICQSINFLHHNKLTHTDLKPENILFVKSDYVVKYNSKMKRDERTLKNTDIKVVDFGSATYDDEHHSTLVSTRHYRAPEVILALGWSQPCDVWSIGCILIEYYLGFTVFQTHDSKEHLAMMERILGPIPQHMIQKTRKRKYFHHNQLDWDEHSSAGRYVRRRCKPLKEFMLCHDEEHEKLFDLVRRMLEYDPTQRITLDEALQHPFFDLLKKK
Chain of 3',5'-cyclic-AMP phosphodiesterase 4B (Homo sapiens) (Q07343 whole entry, looked up): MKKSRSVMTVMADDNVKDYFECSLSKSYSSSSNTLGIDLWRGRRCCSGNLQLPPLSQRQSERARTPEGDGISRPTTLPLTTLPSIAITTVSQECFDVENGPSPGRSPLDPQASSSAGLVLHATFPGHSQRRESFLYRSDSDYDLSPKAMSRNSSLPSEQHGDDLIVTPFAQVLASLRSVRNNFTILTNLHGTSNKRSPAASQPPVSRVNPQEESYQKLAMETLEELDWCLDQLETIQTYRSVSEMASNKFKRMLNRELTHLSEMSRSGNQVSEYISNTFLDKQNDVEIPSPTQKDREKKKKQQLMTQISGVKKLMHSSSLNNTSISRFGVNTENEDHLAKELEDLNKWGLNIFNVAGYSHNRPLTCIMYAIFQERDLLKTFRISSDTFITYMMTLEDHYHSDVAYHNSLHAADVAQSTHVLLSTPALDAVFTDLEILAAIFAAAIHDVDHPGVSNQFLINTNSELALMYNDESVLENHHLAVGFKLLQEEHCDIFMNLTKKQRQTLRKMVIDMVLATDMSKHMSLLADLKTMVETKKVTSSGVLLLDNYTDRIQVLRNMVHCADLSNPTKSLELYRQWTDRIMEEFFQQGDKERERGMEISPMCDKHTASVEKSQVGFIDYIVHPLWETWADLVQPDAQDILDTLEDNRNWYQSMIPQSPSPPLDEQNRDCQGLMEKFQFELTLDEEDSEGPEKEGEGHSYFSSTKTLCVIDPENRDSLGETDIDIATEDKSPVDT
Chain of Cytochrome P450 2C19 (Homo sapiens) (P33261 whole entry, looked up): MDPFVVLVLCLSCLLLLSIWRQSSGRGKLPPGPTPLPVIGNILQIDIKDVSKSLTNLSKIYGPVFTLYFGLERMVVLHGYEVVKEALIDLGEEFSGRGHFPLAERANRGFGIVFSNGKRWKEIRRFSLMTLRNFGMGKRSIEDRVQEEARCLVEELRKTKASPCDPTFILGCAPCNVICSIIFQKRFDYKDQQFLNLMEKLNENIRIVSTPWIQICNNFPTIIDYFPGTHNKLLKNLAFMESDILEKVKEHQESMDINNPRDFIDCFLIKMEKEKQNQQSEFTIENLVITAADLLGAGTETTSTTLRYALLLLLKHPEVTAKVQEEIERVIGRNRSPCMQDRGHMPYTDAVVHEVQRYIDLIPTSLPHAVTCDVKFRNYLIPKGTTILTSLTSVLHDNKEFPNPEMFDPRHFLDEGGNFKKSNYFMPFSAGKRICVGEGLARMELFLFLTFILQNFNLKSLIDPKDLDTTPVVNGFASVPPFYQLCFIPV

As to `CNc1nc(-c2ccoc2)nc2ccccc12`, the Potency in [1] was above 11.4 µM; in experiment [3], 398 nM (active); in experiment [6], above 46 µM; in [7], above 46 µM. For the same molecule, the activity change, negative = inhibition was 0.93% in experiment [2] and -22.3% in [4]. Also, the activity, negative = inhibition in [5] is 8.64%. For the same molecule, the Potency entry in experiment [8], in experiment [9], in [10], in experiment [11] and in experiment [12] was “inactive” throughout. Further, the outcome in [13] was inactive.

In the case of `Cn1c(=O)c(-c2cc(F)cc(F)c2)nc2cnc(Nc3ccccc3)nc21`, the Potency in experiment [1] was above 11.4 µM; in experiment [6], above 9.22 µM; in [7], above 46 µM. Besides, the activity change, negative = inhibition in [2] was -3.31%; in [4] it was 6.94%. Also, in [5], the activity, negative = inhibition is 4.13%. Also, the Potency result in experiment [8], in experiment [9], in experiment [11], in experiment [12] and in experiment [14] was “inactive” each time. Besides, in experiment [13], the outcome was inactive.

Turning to `COc1cccc(-c2nccc(NCc3ccccc3OC)n2)c1`, the Potency was above 11.4 µM in [1]; 1260 nM (active) in experiment [3]; above 46 µM in experiment [6]; above 46 µM in [7]; 2.51 µM (active) in experiment [15]; 398 nM (active) in experiment [16]. The Potency in experiment [17] was 5.01 µM (active); in experiment [11] it was 22.4 µM (active); in experiment [12] it was 14.1 µM (active). Also, the activity change, negative = inhibition in experiment [2] is -18.4%; in experiment [4], 11.8%. For the same molecule, the activity, negative = inhibition in experiment [5] was -8.4%. Also, the Potency entry in [8], in experiment [9] and in experiment [10] was “inactive” throughout. The outcome in experiment [13] was inactive.

As to `COc1ccc(-c2nc3cncnc3n(-c3ccccc3)c2=O)cc1`, the figures for the Potency in experiment [1], in experiment [6] and in experiment [7] were above 11.4 µM, above 9.22 µM and above 46 µM, respectively. Also, the values for the activity change, negative = inhibition in experiment [2] and in experiment [4] were -9.87% and -10.5%, respectively. Moreover, the activity, negative = inhibition in [5] is -2.81%. Moreover, the Potency entry in [8], in experiment [11], in experiment [12] and in experiment [14] was “inactive” each time. Besides, the result in experiment [13] was inactive.

Take `COc1ccc(-c2nc3cnc(N(C)C)nc3n(-c3ccccc3)c2=O)cc1`: the Potency in experiment [1] is above 11.4 µM; in [6] it was above 9.22 µM; in experiment [7] it was above 46 µM. In addition, the activity change, negative = inhibition in experiment [2] was 0.239%; in experiment [4] it was 3.47%. Besides, in [5], the activity, negative = inhibition is 3.24%. For the same molecule, the Potency entry in [8], in experiment [11], in experiment [12] and in experiment [14] was “inactive” throughout. Also, in [13], the outcome was inactive.

`CS(=O)(=O)Nc1cccc(-c2nccc(Nc3ccc(F)cc3)n2)c1`: the Potency is above 11.4 µM in experiment [1]; 126 nM (active) in experiment [3]; above 46 µM in experiment [7]; 15.8 µM (active) in experiment [11]; 10 µM (active) in experiment [12]. Also, the activity change, negative = inhibition in experiment [2] was -12.6%; in [4], 2.44%. The activity, negative = inhibition in experiment [5] is -20.3%. Besides, the Potency result in [8] and in experiment [9] was “inactive” throughout. Moreover, the result in experiment [13] was inactive.
